Assay outcomes deposited in PubChem BioAssay by several laboratories.
GDH-TPI counter-1: inhibits GDH-TPI coupling enzymes, artifact for Mtb FBA screen; GDH-TPI coupled enzyme counterscreen, NADH absorbance; inhibition, % at 4.8 µM; actives 1.2% (n = 360,000); AID 588335; in the data active = inhibition above about 30%;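 note: 0% = DMSO wells and 100% = wells lacking the enzyme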
FBA Mtb inh: Mtb fructose-bisphosphate aldolase inhibition; P9WQA3; inhibition, % at 1 µM; actives 2.3% (n = 360,000); purified M. tuberculosis FBA, fluorescence read-out;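 note: 0% = vehicle and 100% = reference inhibitor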
FadD28 FP inh: blocks FadD28 binding to the bisubstrate probe; fluorescence polarization; actives 0.22% (n = 360,000); AID 588549; inhibition, % at 12.5 µM; in the data active = inhibition above about 8.5%, passing the limit was not always enough
BioA inh: inhibitors of Mycobacterium tuberculosis BioA enzyme; purified M. tuberculosis BioA enzyme, plate reader; inhibition, % at 9.99 µM; actives 0.096% (n = 360,000); in the data active = inhibition above about 40%
Rv3671c inh: Rv3671c (M. tuberculosis) protease inhibition | P9WHR9 | inhibition, % at 5.96 µM | actives 0.048% (n = 320,000); in the data active = inhibition above about 38%;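 note: extracellular domain of Rv3671c used as enzyme; 0% = enzyme with DMSO and 100% = no enzyme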
Target sequence (P9WHR9 whole entry, looked up, the tested form may be a part): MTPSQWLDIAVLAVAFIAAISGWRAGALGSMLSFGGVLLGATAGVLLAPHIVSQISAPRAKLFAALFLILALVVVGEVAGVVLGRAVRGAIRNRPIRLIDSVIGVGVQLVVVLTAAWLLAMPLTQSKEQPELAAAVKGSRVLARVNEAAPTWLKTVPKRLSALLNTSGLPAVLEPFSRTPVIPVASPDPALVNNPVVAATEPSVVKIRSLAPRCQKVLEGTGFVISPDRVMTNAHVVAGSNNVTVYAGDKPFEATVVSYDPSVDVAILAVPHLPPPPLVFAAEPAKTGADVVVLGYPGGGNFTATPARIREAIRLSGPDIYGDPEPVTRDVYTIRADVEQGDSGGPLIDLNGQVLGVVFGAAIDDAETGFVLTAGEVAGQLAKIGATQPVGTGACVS
Mtb FBA confirm: confirmation of M. tuberculosis fructose-bisphosphate aldolase inhibitors | purified M. tuberculosis FBA, fluorescence read-out | shares compounds with FBA Mtb inh | inhibition, % at 1 µM | AID 651616 | actives 78% (n = 5,600);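 note: 0% = vehicle wells and 100% = reference inhibitor wells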
GDH-TPI counter-2: counter-screen for M. tuberculosis FBA inhibitors: GDH-TPI coupled enzyme inhibition; inhibition, % at 1 µM; GDH-TPI coupled enzyme counterscreen, fluorescence; shares compounds with FBA Mtb inh; actives 81% (n = 5,600); AID 652141; in the data active = inhibition above about 10%
Starred values were filed as active, the others as inactive. Hits are enriched below; roughly 3% of the tested compounds scored in any of these assays. Cut-off read from the data, not from the text of the source, unless noted: active = inhibition above about 27%; inactive = the rest.

Results for Cc1c(CC(=O)N2CCN(C(=O)C3COc4ccccc4O3)CC2)c(=O)oc2cc(O)c(Cl)cc12 (stereo unspecified) ?
GDH-TPI counter-1: 25; FadD28 FP inh: -1; BioA inh: -1; Rv3671c inh: 0

How did CCC(=O)Nc1ccc2c(c1)OC[C@H](C)N(C(=O)c1ccc(F)cc1)C[C@@H](C)[C@H](OC)CN(C)C2=O do in these assays?
BioA inh: -1

How did CNC(=O)Oc1cccc(-c2cn3cc(Cl)ccc3n2)c1 do in these assays?
GDH-TPI counter-1: 11; FBA Mtb inh: 6; FadD28 FP inh: 1; Rv3671c inh: 0

What do the screens show for `CCC(=O)N[C@H]1CC[C@@H](CCn2cc(CN(C)C)nn2)O[C@H]1CO`?
BioA inh: 1

How did COc1ccc2[nH]c(=O)c(-c3noc(-c4ccccc4)n3)cc2c1 do in these assays?
GDH-TPI counter-1: 8; FBA Mtb inh: 32*; FadD28 FP inh: 0; BioA inh: -1; Rv3671c inh: -12; Mtb FBA confirm: 165*; GDH-TPI counter-2: 117*

Results for COCCNC(=O)C[C@@H]1CC[C@@H]2[C@H](COc3ccc(NC(=O)COC)cc3C(=O)N2C)O1 ?
BioA inh: -2

Results for COc1ccc2oc(C(=O)OCC(=O)Nc3ccccc3OC)c(C)c2c1 ?
GDH-TPI counter-1: 12; FBA Mtb inh: 16; FadD28 FP inh: -3; BioA inh: -1; Rv3671c inh: 3

Results for CO[C@H]1CN(C)C(=O)c2cc(NC(=O)NC3CCCCC3)ccc2OC[C@H](C)N(C(C)=O)C[C@H]1C ?
BioA inh: 2

What do the screens show for `CCOc1ccc(N=C(C)C2=C(O)c3ccccc3C2=O)cc1`?
GDH-TPI counter-1: 23; FBA Mtb inh: 0; FadD28 FP inh: 0; Rv3671c inh: -8

What do the screens show for `CC(=O)Nc1ccc(NC(=O)Nc2ccccc2)cc1`?
GDH-TPI counter-1: -5; FBA Mtb inh: 0; FadD28 FP inh: 1; BioA inh: -1; Rv3671c inh: -8

Results for O=C(O)c1ccccc1N/C=C\[N+](=O)[O-] ?
GDH-TPI counter-1: 7; FBA Mtb inh: 32*; FadD28 FP inh: 3; Rv3671c inh: -1; Mtb FBA confirm: 71*; GDH-TPI counter-2: 56*

What do the screens show for `c1ccc(-n2cnnc2SCc2cn3cccnc3n2)cc1`?
GDH-TPI counter-1: -1; FBA Mtb inh: 103*; FadD28 FP inh: -3; BioA inh: 6; Rv3671c inh: -11; Mtb FBA confirm: 102*; GDH-TPI counter-2: 76*

What do the screens show for `Cc1cccn2c(=O)c3cc(C(=O)NCCCn4ccnc4)n(C)c3nc12`?
GDH-TPI counter-1: 12; FBA Mtb inh: 59*; FadD28 FP inh: 1; BioA inh: -2; Rv3671c inh: -7; Mtb FBA confirm: 77*; GDH-TPI counter-2: 53*

How did Cc1oc2c(CN3CCCCC3C)c(O)ccc2c(=O)c1-c1ccc(Br)cc1 (stereo unspecified) do in these assays?
GDH-TPI counter-1: 11; FBA Mtb inh: 108*; FadD28 FP inh: -1; BioA inh: 13; Mtb FBA confirm: 118*; GDH-TPI counter-2: 97*

How did CCN(CC(=O)NCc1cccs1)C(=O)/C=C/c1cc(OC)ccc1OC do in these assays?
GDH-TPI counter-1: 21; FBA Mtb inh: 37*; FadD28 FP inh: 0; BioA inh: 3; Rv3671c inh: 7; Mtb FBA confirm: 155*; GDH-TPI counter-2: 115*

What do the screens show for `CN1c2ccccc2Oc2ccccc21`?
GDH-TPI counter-1: 5; FBA Mtb inh: 2; FadD28 FP inh: 0; Rv3671c inh: -2

Results for O=c1nc2cccc3c2=c(/c1=C(\O)c1ccccc1)c1ccccc1c3=O ?
GDH-TPI counter-1: 17; FBA Mtb inh: 29*; FadD28 FP inh: 1; BioA inh: -2; Rv3671c inh: 5; Mtb FBA confirm: -4; GDH-TPI counter-2: -6

How did CNC(=S)N/N=C/c1ccc(C(C)C)cc1 do in these assays?
GDH-TPI counter-1: 19; FBA Mtb inh: 1; FadD28 FP inh: -2; BioA inh: 1; Rv3671c inh: 9

Results for C/C=C/c1cnc2c(c1)C(=O)N([C@H](C)CO)C[C@H](C)[C@@H](CN(C)C(=O)NCCC)O2 ?
BioA inh: -2

What do the screens show for `CC(=O)NC(c1ccco1)c1cc(Cl)c2ccccc2c1O` (stereo unspecified)?
GDH-TPI counter-1: 12; FBA Mtb inh: 37*; FadD28 FP inh: 1; BioA inh: -1; Rv3671c inh: -1; Mtb FBA confirm: active; GDH-TPI counter-2: active

What do the screens show for `CCCCN(CC)CCNC(=O)c1cc2c(=O)n(C)c3ccccc3c2s1`?
GDH-TPI counter-1: 15; FBA Mtb inh: 49*; FadD28 FP inh: -5; BioA inh: -2; Rv3671c inh: -5; Mtb FBA confirm: 181*; GDH-TPI counter-2: 144*

Results for O=c1c2ccccc2nc2n1CCN2Cc1ccc(Cl)cc1 ?
GDH-TPI counter-1: 10; FBA Mtb inh: 34*; FadD28 FP inh: -2; BioA inh: 24; Rv3671c inh: -1; Mtb FBA confirm: 192*; GDH-TPI counter-2: 170*

How did COc1cccc2c(=O)cn[nH]c12 do in these assays?
GDH-TPI counter-1: 19; FBA Mtb inh: 76*; FadD28 FP inh: -1; BioA inh: -6; Rv3671c inh: -9; Mtb FBA confirm: 6; GDH-TPI counter-2: -4

How did CCC(=O)N(C)C[C@@H]1Oc2cc(C#CCC(C)C)ccc2S(=O)(=O)N([C@H](C)CO)C[C@@H]1C do in these assays?
BioA inh: -1

What do the screens show for `Cc1ccc(-n2c(N)c(C(=O)Nc3c(C)n(C)n(-c4ccccc4)c3=O)c3nc4ccccc4nc32)cc1`?
GDH-TPI counter-1: 9; FBA Mtb inh: 4; FadD28 FP inh: -1; BioA inh: -1; Rv3671c inh: 3

How did COc1ccc(CNC(=O)C23CC4CC(CC(Br)(C4)C2)C3)cc1 do in these assays?
GDH-TPI counter-1: 5; FBA Mtb inh: 54*; FadD28 FP inh: 0; BioA inh: -4; Rv3671c inh: 0; Mtb FBA confirm: 71*; GDH-TPI counter-2: 40*

Results for CC(=O)Nc1nc(CC(C)C)cc(-c2ccco2)c1C#N ?
GDH-TPI counter-1: -3; FBA Mtb inh: 50*; FadD28 FP inh: -2; BioA inh: 0; Rv3671c inh: -2; Mtb FBA confirm: 177*; GDH-TPI counter-2: 146*

How did Cc1ccc(-n2c(C)cc(/C=N/NC(=O)Cn3c4ccccc4c(=O)c4ccccc43)c2C)cc1 do in these assays?
GDH-TPI counter-1: 12; FBA Mtb inh: 74*; FadD28 FP inh: -6; Rv3671c inh: -16; Mtb FBA confirm: 133*; GDH-TPI counter-2: 119*
